# The supplement of paper PMC7801607
# Key:
# CHO = assay: % viability of CHO cells (MTT); higher = less toxic; conditions: 48 h
# Procedure, shortened: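 For 48 h, attached CHO cells (10^6 cells/well, 200 µL, seeded the night before) were kept in fresh medium carrying compound at 2 or 20 µM. A colorimetric tetrazolium (MTT) assay then gave survival as percent viability versus untreated cells.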
# HepG2-A16-CD81 = assay: % inhibition of HepG2 viability (CellTiter-Glo); higher = more toxic; conditions: 5 µM;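 further: HepG2-A16-CD81 hepatoma cells plated as in the liver-stage assay but without sporozoites, with DMSO wells as negative and 25 µM puromycin as positive control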
# [1] = test system: Plasmodium falciparum NF54 stage IV/V gametocytes; assay: % inhibition of gametocyte viability (PrestoBlue); higher = more inhibition; conditions: 48 h
# Procedure, shortened: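 Stage IV/V NF54 gametocytes at 2% gametocytaemia and 5% haematocrit (100 µL/well) were treated with compound at 1 or 5 µM and incubated for 48 h at 37 °C under stationary, hypoxic conditions. PrestoBlue (10 µL) was then added for 2 h, and fluorescence at 612 nm was read on 70 µL of transferred supernatant. Percent inhibition of gametocyte viability was normalised to vehicle and kill controls within one run.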
# [2] = test system: Plasmodium falciparum NF54 asexual blood stage; assay: % inhibition of asexual blood stage proliferation (pLDH); higher = more inhibition; conditions: 72 h
# Procedure, shortened: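 Plasmodium falciparum NF54 ring-stage cultures (1% haematocrit, 2% parasitaemia) were incubated with compound at 2 or 20 µM for 72 h at 37 °C under 4% CO2, 3% O2 and 93% N2. Survival was read at 620 nm with the parasite lactate dehydrogenase assay. Results were reported as percent inhibition of asexual proliferation relative to controls.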
# [3] = test system: Plasmodium falciparum NF54 stage IV/V gametocytes; assay: % inhibition of gametocyte viability (ATP bioluminescence); higher = more inhibition; conditions: 24 h
# Procedure, shortened: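 Stage IV/V NF54 gametocytes from density gradients (30,000 per well, 96-well plates) were incubated with compound at 1 or 5 µM for 24 h at 37 °C. A single run supplied percent inhibition of gametocyte viability, based on ATP measured with Promega BacTiter Glo and normalised to control wells.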
# [4] = test system: Plasmodium falciparum NF54 stage IV/V gametocytes; assay: % inhibition of gametocyte viability (luciferase reporter); higher = more inhibition; conditions: 48 h
# Procedure, shortened: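 Percent inhibition came from luminescence and was normalised to controls in a single run. Gametocytes (stage IV/V, NF54-Pfs16-GFP-Luc line, 2% gametocytaemia, 2% haematocrit) were treated with compound at 1 or 5 µM and incubated for 48 h at 37 °C without agitation under hypoxia. Readings used 30 µL lysate with 30 µL Promega luciferin substrate on a GloMax-Multi+ reader, integrating for 10 s.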
SMILES,% viability of CHO cells (CHO; 2 µM),% viability of CHO cells (CHO; 20 µM),% inhibition of HepG2 viability (HepG2-A16-CD81),% inhibition of gametocyte viability ([1]; 1 µM),% inhibition of gametocyte viability ([1]; 5 µM),% inhibition of asexual blood stage proliferation ([2]; 2 µM),% inhibition of asexual blood stage proliferation ([2]; 20 µM),% inhibition of gametocyte viability ([3]; 1 µM),% inhibition of gametocyte viability ([3]; 5 µM),% inhibition of gametocyte viability ([4]; 1 µM),% inhibition of gametocyte viability ([4]; 5 µM)
Cn1cncc1[C@@](N)(c1ccc(Cl)cc1)c1ccc2c(c1)c(-c1cccc(Cl)c1)cc(=O)n2C,94.8%,47.9%,31.9%,21.7%,31.8%,51.2%,75.9%,15.7%,16.3%,0.69%,< 0%
Cc1nc2ccc(Oc3ccccc3)cc2c2c1CCN2CCc1ccccc1,77.5%,-1.21%,2.52%,1.5%,60%,75.9%,110%,20.1%,93.2%,33%,63.3%
CCOC(=O)/C=C/[C@H](C[C@@H]1CCNC1=O)NC(=O)[C@H](CC)n1cccc(NC(=O)c2cc(C)on2)c1=O,89%,79.7%,0.129%,12%,12.7%,43.3%,49.5%,< 0%,< 0%,6.73%,10.7%
COc1ccc(CNC(=O)C2CCN([C@H](C)c3cccc4ccccc34)CC2)cc1,128%,70.1%,0.399%,< 0%,11%,79.1%,64.2%,8.45%,8.31%,12.8%,< 0%
CCCNc1ccc(S(=O)(=O)Nc2cc(C)on2)cc1,93.3%,116%,-1.94%,-0.214%,6.51%,1.93%,-9.2%,0.832%,< 0%,< 0%,< 0%
COc1ccc(NC(=O)CC2Sc3ncnn3C2=O)cc1 (stereo not drawn),99.9%,-0.591%,10.8%,< 0%,2.6%,29.9%,26.3%,0.572%,16.9%,< 0%,15.3%
Cc1cc(O)c2c(c1)C(=O)c1c(I)c(O)c(I)c(O)c1C2=O,81.3%,64.1%,4.29%,< 0%,< 0%,30.5%,64.9%,< 0%,< 0%,< 0%,6.19%
O=C(CCCC(F)(F)F)N1CCC(c2nc(-c3nccs3)no2)CC1,113%,105%,8.03%,-0.494%,2.08%,7.54%,19.8%,0.351%,< 0%,< 0%,8.02%
CN(C)CCCNC(=O)c1ccc(-c2cc(O)c3ncccc3c2)cc1,115%,110%,-5.75%,70.8%,81.4%,68.6%,82.4%,71%,81.1%,5.12%,23.3%
Nc1nnc(-c2ccc(Cl)cc2)s1,84.5%,88.7%,-0.915%,5.08%,< 0%,13.1%,23.9%,< 0%,< 0%,< 0%,< 0%
Nc1nc2c(Cc3cccnc3)c[nH]c2c(=O)[nH]1,97.2%,113%,-4.71%,26.1%,24.3%,2.83%,19.8%,< 0%,< 0%,< 0%,< 0%
O=S(=O)(NCB(O)O)c1ccc(-c2nnn[nH]2)cc1C(F)(F)F,86.3%,66.1%,3.27%,18%,9.79%,29.1%,28.6%,< 0%,< 0%,1.13%,3.64%
COc1cc(Cc2cnc(N)nc2N)c2c(c1OC)OC(C1CC1)C=C2 (stereo not drawn),103%,67.7%,-4.44%,36.3%,6.68%,13%,34%,1.06%,< 0%,35.9%,1.69%
OCCCCn1cnc2c(O)nc(NCc3ccc(Cl)c(Cl)c3)nc21,95.4%,106%,5.96%,< 0%,< 0%,18.9%,91.1%,< 0%,< 0%,< 0%,< 0%
CC(Oc1ccc(Cl)cc1Cl)C(=O)NCc1ccc2c(c1)OCO2 (stereo not drawn),,,,< 0%,35.3%,-4.14%,-3.59%,< 0%,< 0%,< 0%,< 0%
O=c1cc(Nc2ccc3ccccc3c2)[nH]c(=O)[nH]1,85.2%,85.2%,4.08%,< 0%,4.14%,1.56%,3.03%,< 0%,< 0%,< 0%,1.22%
Cc1nc(N(C)C(=O)Cc2ccc(-c3ccccn3)cc2)sc1S(N)(=O)=O,85.2%,59.1%,-0.405%,20.7%,39.1%,-8.1%,-31.8%,4.11%,< 0%,17.6%,< 0%
CCc1nc(N)nc(N)c1C#CC(C)c1cc(OC)cc(-c2ccncc2)c1 (stereo not drawn),89.5%,52.5%,20.8%,< 0%,9.41%,51.1%,94%,< 0%,< 0%,< 0%,< 0%
CC1(C)CC(NC(=O)C(=O)Nc2ccc(Cl)cc2)CC(C)(C)N1,87.7%,57.9%,-9.07%,22.5%,17.1%,-0.102%,60.5%,0.497%,3.94%,3.24%,13.9%
Cc1nc(Nc2ccc(F)cc2)nc(N2CCc3ccccc3C2C)c1C (stereo not drawn),103%,69.7%,8.08%,2.28%,4.43%,49.6%,73.1%,< 0%,43.7%,< 0%,< 0%
Nc1cccc(-c2nc(N)nc(NC3Cc4ccccc4C3)n2)c1,96.5%,75.1%,12.8%,< 0%,< 0%,-7.13%,22.3%,< 0%,< 0%,< 0%,< 0%
